# Laboratory results reported in PubChem BioAssay (EPA / NIEHS).
# Calls of active or inactive are those of the source. Rule for the calls: active = hit-call score of the fitted dose curve at least 0.9, where 1 is the maximum; inactive = score below 0.9.
# Read-out: Protein phosphatase 2A (PPP2R4), PTPA (gene 5524)
# Test: LTEA_HepaRG_PPP2R4: Life Technologies and Expression Analysis (LTEA) Assay for Protein phosphatase 2A (PPP2R4) using HepaRG (AID 2283522)
# Details: mRNA level, 48 h; actives raise or lower the signal
# Experimental: LTEA_HepaRG is a cell based, multiplexed-readout assay that uses HepaRG, a human liver cell line, with measurements taken at 48 hours after chemical dosing on a 96-well plate.LTEA_HepaRG_PPP2R4 is one of 102 assay component(s) measured in the LTEA HepaRG cell culture assay. It is a marker of Cell proliferation, survival, death.Data from the assay component LTEA_HepaRG_PPP2R4 was analyzed into 1 endpoint. This assay endpoint, LTEA_HepaRG_PPP2R4, was analyzed with bidirectional fitting relative to DMSO as the negative control and baseline of activity. Using a type of inducible reporter, measures of mRNA induction for gain or loss-of-signal activity can be used to understand regulation of transcription factor activity. To generalize the intended target to other relatable targets, this assay endpoint is annotated to the phosphatase intended target family, where the subfamily is serine/threonine phosphatase.
# A total of 1060 chemcials from the ToxCast library were tested in eight-point concentration-response experiments. Cell culture and cytotoxicity assays were conducted at Thermo Fisher Scientific's Custom Services facility (Madison, WI). A single lot of human HepaRG cells (Thermo Fisher Scientific, Frederick, MD) was used for the cell culture experiments. 96-well format collagen type I coated plates of human HepaRG cells were prepared using established methods. Briefly, cryopreserved HepaRG cells were thawed, plated at a density of approximately 100,000 cells/well in HepaRG Thaw, Plate, and General Purpose media (HPRG770, Thermo Fisher Scientific), and incubated for 48 hours. 0.5% DMSO was selected as vehicle control to balance the requisite need of DMSO in HepaRG cultures to maintain differentiation (for example, baseline metabolism, proportions of hepatocytes vs. cholangiocytes), while enabling further hepatic receptor pathway activation (for example, PXR and CAR) in response to chemical exposure. 48 hours after plating, the culture medium was replaced with HepaRG Serum-Free Incudtion Media. Cells were exposed to each test chemical in duplicate and maintained in CO2 incubators for another 48 hours. Chemical plates were thawed to room temperature and 200x concentrations of treatment groups were prepared. 8-point conentration-reponse curves were made with the highest exposure at 100 uM, followed by half-log dilutions, all in 0.5% DMSO. Each test plate contained variouse controls, induction positive controls (1mM phenobarbital), cytotoxicity positive controls ([…] aflatoxin B1), vehicle controls (0.5% DMSO), and total lysis controls (0.5% DMSO). Cell morphology images were taken using an Essen IncuCyte FLR automated microscope, with six 96-well plates imaged in about 24 minutes. Images were captured and exported and JPEG files. Spent culture media was transfered to black-well plates for the LDH assay, and remaining media was sorted at -80 C for later use. Cells were treated with RLT buffer and frozen until shipped for gene expression analysis. Total RNA was isolated from the cell suspension in 75 uL of Buffer RLT (Qiagen, Germantown, MD 20874) by Quintiles/Expression Analysis (Durham, NC) using a custom isolation procedure. Total RNA from each plate well was transferred to a preamplification plate. Fluidigm's 96.96 Dynamic ArrayTM (Fluidigm, Amsterdam, the Netherlands) technology was used for gene expression analyses by quantitative reverse transcription polymerase chain reaction (qRT-PCR, performed by Quintiles/Expression Analysis, Durham, NC)89. Standard TaqManTM Assays (Applied Biosystems/ThermoFisher Scientific, Foster City, CA) were used to assess the expression of 93 genes selected based on their selectivity and sensitivity to important hepatic receptors known to be modulated by environmental chemicals; importance in human hepatocyte functionality; and hepatotoxicity. […]
Compound,outcome,AC50
CCCCOC(=O)c1ccc(O)cc1,inactive,–
Cc1oc2c(NC(=O)c3c(Cl)cccc3Cl)cccc2c1C(C)(C)O,inactive,–
CCCCCCCCN(C)CCCCCCCC,inactive,–
CC1=CC(=O)/C(=C(/C)O)C(=O)O1,inactive,–
CO[C@H]1/C=C/O[C@@]2(C)Oc3c(C)c(O)c4c(O)c(c(/C=N/N5CCN(C)CC5)c(O)c4c3C2=O)NC(=O)/C(C)=C\C=C\[C@H](C)[C@H](O)[C@@H](C)[C@@H](O)[C@@H](C)[C@H](OC(C)=O)[C@@H]1C,inactive,–
CCO[Si](CCCNC(N)=O)(OCC)OCC,inactive,–
COc1cc(C(=O)NC2CCN(C)CC2)ccc1Nc1ncc2c(n1)N(C1CCCC1)CC(F)(F)C(=O)N2C,–,11.9 µM (active)
NC(=O)c1nc(-c2cccc(-c3cc(F)ccc3OCC(F)(F)C(F)(F)F)c2)n[nH]1,inactive,–
OCCO,inactive,–
O=C1c2ccccc2C(=O)N1CCc1noc(-c2ccc(CN3CCCCCC3)s2)n1,inactive,–
CN(C[C@@H](CC[N+]12CCC(C3CCCCC3)(CC1)CC2)c1ccc(Cl)c(Cl)c1)C(=O)c1cc(C(F)(F)F)cc(C(F)(F)F)c1,–,76.2 µM (active)
COc1ccc2cc(S(=O)(=O)N[C@H](CC(=O)N[C@H](Cc3ccc(CN4[C@H](C)CCC[C@@H]4C)cc3)C(=O)N(C)C(C)C)c3ccc4c(c3)OCO4)ccc2c1,–,34.3 µM (active)
CN1C(=O)CC[C@H]1c1cccnc1,inactive,–
CCCOC(=O)c1cc(O)c(O)c(O)c1,inactive,–
CC(C)(C)c1cc(/C=C2\SC(N)=NC2=O)cc(C(C)(C)C)c1O,–,96.5 µM (active)
Cc1cccc2ccccc12,inactive,–
Oc1ccc2ccccc2c1,inactive,–
Cc1c2ccccc2c(C)c2c1ccc1ccccc12,inactive,–
Cc1cc2c(cc1C(F)(F)F)N(C(=O)Nc1ccc(Oc3cccnc3C)nc1)CC2,inactive,–
CC(C)(O)c1ccc(CNC(=O)c2cccnc2Oc2ccc3nonc3c2)cc1,inactive,–

Compound,outcome,AC50
CN(C)C(=O)C1(N2CCCCC2)CCN(CC[C@@]2(c3ccc(Cl)c(Cl)c3)CN(C(=O)c3ccccc3)CCO2)CC1,–,27.2 µM (active)
CC[C@@H]1C[C@H](N(Cc2cc(C(F)(F)F)cc(C(F)(F)F)c2)C(C)=O)c2cc(C(F)(F)F)ccc2N1C(=O)OC(C)C,inactive,–
CCN(Cc1cccc(S(=O)(=O)O)c1)c1ccc(C(=C2C=CC(=[N+](CC)Cc3cccc(S(=O)(=O)O)c3)C=C2)c2ccccc2S(=O)(=O)[O-])cc1,inactive,–
CCCC(=O)OCCC(C)C,inactive,–
O=C1O[C@H]([C@@H](O)CO)C(O)=C1O,inactive,–
O=CCCCC=O,inactive,–
O=C=NCCCCCCN=C=O,inactive,–
O=C(O)c1ccccc1C(=O)OCc1ccccc1,inactive,–
CC(C)(c1cc(Br)c(O)c(Br)c1)c1cc(Br)c(O)c(Br)c1,inactive,–
CC(=O)N1CCN(c2ccc(OC[C@H]3CO[C@](Cn4ccnc4)(c4ccc(Cl)cc4Cl)O3)cc2)CC1,–,76.6 µM (active)
CC/C(=C(/CC)c1ccc(O)cc1)c1ccc(O)cc1,–,85.4 µM (active)
Clc1ccccc1C(c1ccccc1)(c1ccccc1)n1ccnc1,–,92.2 µM (active)
CC1(C)NC(=O)N(c2ccc([N+](=O)[O-])c(C(F)(F)F)c2)C1=O,inactive,–
O=c1ccc2ccccc2o1,inactive,–
Cc1cn([C@H]2C[C@H](N=[N+]=[N-])[C@@H](CO)O2)c(=O)[nH]c1=O,inactive,–
CCCCCCCCCCCO,inactive,–
Cc1ccc(C(C)C)cc1,inactive,–
O=C1CCC(C2CCCCC2)CC1,inactive,–
Clc1cc(Cl)c2c(c1)N=C1CCCCCN1C2,inactive,–
CCCCCc1ccc(N)cc1,inactive,–
